# Records with an inconclusive call do not appear. Active and inactive are the calls of the source. Calls come from the whole dose curve; as a rule, active = well fitted inhibition curve with a large enough effect; inconclusive = small, poorly fitted or top-dose-only effect; inactive = flat fitted curve, though single readings scatter.
# System: CRL-7250
# Assay: Cytotoxic Profiling of Annotated Libraries Using Quantitative High-Throughput Screening (AID 1296008); note: nearly all actives have a fitted effect of over 60% in size
# Conditions: Five cell lines viability, CellTiter-Glo ATP luminescence, 48-72 h; max response: stronger effect = lower value
# Outline: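 Cells exposed to compounds for 48 or 72 hr at 37 degrees Celsius. Viability read as ATP-coupled luminescence with CellTiter-Glo after 10 min at room temperature.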
# % is set by controls: 0 for no effect and ±100 for the full control effect; potency is the fitted concentration of half-maximal effect.
Structure (SMILES),outcome,max response,Potency
O=S(=O)(Nc1ccccn1)c1ccc(N=Cc2c(O)[nH]c3ccc4ncsc4c23)cc1,inactive,,
COc1cc([C@H]2c3cc(O)c(OC)cc3C[C@@H](CO[C@@H]3O[C@H](CO)[C@@H](O)[C@H](O)[C@H]3O)[C@@H]2CO)ccc1O,,-6.95% (inactive),
C=C(CO[C@@H]1O[C@H](CO[C@@H]2OC[C@](O)(CO)[C@H]2O)[C@@H](O)[C@H](O)[C@H]1O)C1Cc2cc(C(C)=O)ccc2O1 (some centres undefined),,-1.55% (inactive),
CC(C)[C@@H]1C(=O)N(S(C)(=O)=O)[C@@H]2CCN(C(=O)/C=C/CN3CCCCC3)[C@H]21,inactive,,
CC1(C)CC[C@]2(C(=O)OC3OC(CO)C(O)C(O)C3O)CC[C@]3(C)C(=CCC4[C@@]5(C)CC[C@H](OC6OC(C(=O)O)C(O)C(OC7OC(CO)C(O)C(O)C7O)C6O)C(C)(C)C5CC[C@]43C)C2C1 (some centres undefined),,1.42% (inactive),
COc1cc(C2c3cc4c(c(O)c3CC(CO)C2C(=O)O)OCO4)cc(OC)c1O (centres undefined),,,3.17 µM (active)
Cc1c2cc(c(C(=O)O)c1C)OC1OC(C(O)C(O)C1O)C(O)C(O)C1OC(O2)C(O)C(O)C1O (centres undefined),,-20.3% (inactive),
CC(=O)N[C@H]1[C@H](O[C@H]2CC[C@@]3(C)C(CC[C@]4(C)C3CC=C3[C@@H]5CC(C)(C)CC[C@]5(C(=O)OC5OCC(O)C(O)C5O)CC[C@]34C)C2(C)C)O[C@H](COC2OC(C)C(O)C(OC3OC(C)C(O)C(O)C3O)C2O)[C@@H](O)[C@@H]1O (some centres undefined),,-6.06% (inactive),
CC(=O)OC1C(c2ccccc2)CCC(c2ccccc2)C1OC(C)=O (centres undefined),,2.93% (inactive),

# Source: PubChem BioAssay (NCATS)
